For some of these results: Measured potencies and affinities stand elsewhere.
Columns and labels:
Set-up in all cases: scale not given: direction of the effect not stated beside the values
[1] = target: Protein translocase subunit SecA (Escherichia coli (strain K12)) (UniProt P10408); assay: Assay to Identify E. coli SecA ATPase Inhibitors; assay type: functional; conditions: 30 µM
[2] = target: T1, Ubiquitin-activating enzyme e1, putative (Leishmania donovani (strain BPK282A1)) (UniProt E9BSI1); assay: Leishmania donovani Ubiquitin Activating Enzyme (LdE1); assay type: functional; conditions: 30 µM
T1 sequence (whole entry): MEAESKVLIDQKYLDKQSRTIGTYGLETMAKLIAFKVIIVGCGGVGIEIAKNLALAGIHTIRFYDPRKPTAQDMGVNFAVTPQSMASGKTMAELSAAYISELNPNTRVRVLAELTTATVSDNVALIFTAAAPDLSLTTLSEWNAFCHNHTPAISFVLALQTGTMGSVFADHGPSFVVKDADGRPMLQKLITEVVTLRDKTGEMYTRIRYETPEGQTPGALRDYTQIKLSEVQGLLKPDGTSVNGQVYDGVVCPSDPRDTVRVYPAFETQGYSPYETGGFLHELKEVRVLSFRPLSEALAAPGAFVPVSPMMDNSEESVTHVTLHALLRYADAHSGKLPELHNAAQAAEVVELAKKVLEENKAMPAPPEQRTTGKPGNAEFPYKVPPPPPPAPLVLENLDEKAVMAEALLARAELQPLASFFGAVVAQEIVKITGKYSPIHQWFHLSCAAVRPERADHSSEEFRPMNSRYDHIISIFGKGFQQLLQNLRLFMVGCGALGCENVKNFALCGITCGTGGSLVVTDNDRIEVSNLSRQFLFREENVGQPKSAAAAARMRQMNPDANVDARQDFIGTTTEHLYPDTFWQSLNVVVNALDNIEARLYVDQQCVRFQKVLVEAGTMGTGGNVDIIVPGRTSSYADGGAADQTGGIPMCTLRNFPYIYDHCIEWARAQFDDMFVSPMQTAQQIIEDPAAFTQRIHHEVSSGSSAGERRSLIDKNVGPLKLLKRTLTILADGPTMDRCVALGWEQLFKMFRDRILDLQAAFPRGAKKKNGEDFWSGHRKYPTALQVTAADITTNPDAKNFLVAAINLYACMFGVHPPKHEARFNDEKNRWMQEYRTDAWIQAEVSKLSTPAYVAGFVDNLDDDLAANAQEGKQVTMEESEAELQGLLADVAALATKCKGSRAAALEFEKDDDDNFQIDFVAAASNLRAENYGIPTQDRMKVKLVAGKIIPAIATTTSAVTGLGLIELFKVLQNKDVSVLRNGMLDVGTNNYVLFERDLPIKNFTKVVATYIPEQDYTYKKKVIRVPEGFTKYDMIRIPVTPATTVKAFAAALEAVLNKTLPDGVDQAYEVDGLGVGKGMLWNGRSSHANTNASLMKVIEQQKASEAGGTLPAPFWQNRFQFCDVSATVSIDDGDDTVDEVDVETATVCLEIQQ

[3] = target: AMP-activated protein kinase, AMPK (Homo sapiens) (UniProt P54646+O43741+P54619+Q9UGJ0+Q9Y478+Q13131+Q9UGI9); assay: AMP-dependent Kinase enzyme assay. An in vitro enzyme assay that detects ADP turnover that is directly proportional to AMPK activity. This uses naive AMPK that is activated during the assay with MK-8722; assay type: functional; conditions: 30 µM
[4] = target: Sialic acid-binding Ig-like lectin 9 (Homo sapiens) (UniProt Q9Y336); assay: Hs-Siglec9 ALPHAscreen SOP 20170721; conditions: 10 µM
[5] = system: Trypanosoma cruzi; assay: Trypanosoma cruzi phosphomannomutase and mannose-1-phosphate guanylyltransferase assay; assay type: functional; conditions: 10 µM
[6] = target: T2, Arginase-2, mitochondrial (Homo sapiens) (UniProt P78540); assay: in vitro enzyme assay to detect the production of urea directly proportional to the activity of Arginase II; assay type: functional; conditions: 33.3 µM; note: in the data most compounds retested in dose-response had high values
T2 sequence (whole entry): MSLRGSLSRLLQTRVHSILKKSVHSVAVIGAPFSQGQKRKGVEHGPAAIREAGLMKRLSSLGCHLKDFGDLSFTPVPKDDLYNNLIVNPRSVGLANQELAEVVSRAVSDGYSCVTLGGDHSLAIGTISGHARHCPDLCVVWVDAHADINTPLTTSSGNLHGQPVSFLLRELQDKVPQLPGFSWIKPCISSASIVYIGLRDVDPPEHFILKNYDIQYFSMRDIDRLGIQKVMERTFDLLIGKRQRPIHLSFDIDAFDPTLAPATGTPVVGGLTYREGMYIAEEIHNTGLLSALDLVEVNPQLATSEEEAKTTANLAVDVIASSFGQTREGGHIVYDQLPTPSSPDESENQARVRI

[7] = target: T3, Proteasome subunit beta (Trypanosoma cruzi) (UniProt O96673); assay: Trypanosoma cruzi proteasome chymotrypsin-like activity (TcProtChymo) assay.; note: in the data most compounds retested in dose-response had high values; assay type: functional; conditions: 9.37 µM
T3 sequence (whole entry): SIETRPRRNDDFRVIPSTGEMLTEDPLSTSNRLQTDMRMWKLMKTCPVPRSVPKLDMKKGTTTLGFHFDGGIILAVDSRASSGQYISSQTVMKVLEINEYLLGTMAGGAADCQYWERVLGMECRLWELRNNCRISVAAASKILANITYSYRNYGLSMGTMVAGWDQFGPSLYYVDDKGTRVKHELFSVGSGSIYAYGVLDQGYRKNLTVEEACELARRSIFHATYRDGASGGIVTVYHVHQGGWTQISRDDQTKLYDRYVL

[8] = species on record: Homo sapiens; assay: To identify inhibition of the IFN signalling (Jak-Stat) pathway via expression of an eGFP reporter gene under the control of an IFN-stimulated response element (ISRE) containing MxA promoter.; assay type: functional; conditions: 30 µM
[9] = target: T4, Tyrosyl-tRNA synthetase, putative (Trypanosoma cruzi (strain CL Brener)) (UniProt Q4DSP6); assay: Trypanosoma cruzi tyrosyl tRNA synthetase (TcYRS) _High Tyrosine SOP; assay type: functional; conditions: 30 µM; note: in the data most compounds retested in dose-response had high values
T4 sequence (whole entry): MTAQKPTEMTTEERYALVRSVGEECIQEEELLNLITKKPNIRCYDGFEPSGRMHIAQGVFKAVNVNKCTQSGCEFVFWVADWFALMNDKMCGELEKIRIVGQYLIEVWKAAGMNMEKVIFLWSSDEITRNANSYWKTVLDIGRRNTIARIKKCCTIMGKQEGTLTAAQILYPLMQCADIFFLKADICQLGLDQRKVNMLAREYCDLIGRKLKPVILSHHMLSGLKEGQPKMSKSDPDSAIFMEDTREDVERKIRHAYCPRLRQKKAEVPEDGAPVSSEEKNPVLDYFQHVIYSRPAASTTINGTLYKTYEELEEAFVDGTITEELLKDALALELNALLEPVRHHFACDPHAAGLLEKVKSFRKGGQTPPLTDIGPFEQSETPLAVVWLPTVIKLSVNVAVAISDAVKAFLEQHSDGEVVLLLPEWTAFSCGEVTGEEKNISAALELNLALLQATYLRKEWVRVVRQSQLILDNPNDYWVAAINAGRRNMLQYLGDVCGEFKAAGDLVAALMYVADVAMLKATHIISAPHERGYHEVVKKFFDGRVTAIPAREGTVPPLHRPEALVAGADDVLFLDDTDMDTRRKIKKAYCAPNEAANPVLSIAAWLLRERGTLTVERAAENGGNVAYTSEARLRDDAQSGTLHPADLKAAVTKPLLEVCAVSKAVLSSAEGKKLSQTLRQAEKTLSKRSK

[10] = target: T4, Tyrosyl-tRNA synthetase, putative (Trypanosoma cruzi (strain CL Brener)); assay: Trypanosoma cruzi tyrosyl tRNA synthetase (TcYRS) SOP; assay type: functional; conditions: 30 µM
[11] = target: Chromo domain-containing protein 1 (Saccharomyces cerevisiae (strain ATCC 204508 / S288c) (Baker's yeast)) (UniProt P32657); assay: ScCHD-1 Enzyme Inhibition Assay; assay type: functional; conditions: 30 µM; note: in the data most compounds retested in dose-response had high values
Chromo domain-containing protein 1 (Saccharomyces cerevisiae (strain ATCC 204508 / S288c) (Baker's yeast)), sequence (P32657 whole entry, the tested form may be a part): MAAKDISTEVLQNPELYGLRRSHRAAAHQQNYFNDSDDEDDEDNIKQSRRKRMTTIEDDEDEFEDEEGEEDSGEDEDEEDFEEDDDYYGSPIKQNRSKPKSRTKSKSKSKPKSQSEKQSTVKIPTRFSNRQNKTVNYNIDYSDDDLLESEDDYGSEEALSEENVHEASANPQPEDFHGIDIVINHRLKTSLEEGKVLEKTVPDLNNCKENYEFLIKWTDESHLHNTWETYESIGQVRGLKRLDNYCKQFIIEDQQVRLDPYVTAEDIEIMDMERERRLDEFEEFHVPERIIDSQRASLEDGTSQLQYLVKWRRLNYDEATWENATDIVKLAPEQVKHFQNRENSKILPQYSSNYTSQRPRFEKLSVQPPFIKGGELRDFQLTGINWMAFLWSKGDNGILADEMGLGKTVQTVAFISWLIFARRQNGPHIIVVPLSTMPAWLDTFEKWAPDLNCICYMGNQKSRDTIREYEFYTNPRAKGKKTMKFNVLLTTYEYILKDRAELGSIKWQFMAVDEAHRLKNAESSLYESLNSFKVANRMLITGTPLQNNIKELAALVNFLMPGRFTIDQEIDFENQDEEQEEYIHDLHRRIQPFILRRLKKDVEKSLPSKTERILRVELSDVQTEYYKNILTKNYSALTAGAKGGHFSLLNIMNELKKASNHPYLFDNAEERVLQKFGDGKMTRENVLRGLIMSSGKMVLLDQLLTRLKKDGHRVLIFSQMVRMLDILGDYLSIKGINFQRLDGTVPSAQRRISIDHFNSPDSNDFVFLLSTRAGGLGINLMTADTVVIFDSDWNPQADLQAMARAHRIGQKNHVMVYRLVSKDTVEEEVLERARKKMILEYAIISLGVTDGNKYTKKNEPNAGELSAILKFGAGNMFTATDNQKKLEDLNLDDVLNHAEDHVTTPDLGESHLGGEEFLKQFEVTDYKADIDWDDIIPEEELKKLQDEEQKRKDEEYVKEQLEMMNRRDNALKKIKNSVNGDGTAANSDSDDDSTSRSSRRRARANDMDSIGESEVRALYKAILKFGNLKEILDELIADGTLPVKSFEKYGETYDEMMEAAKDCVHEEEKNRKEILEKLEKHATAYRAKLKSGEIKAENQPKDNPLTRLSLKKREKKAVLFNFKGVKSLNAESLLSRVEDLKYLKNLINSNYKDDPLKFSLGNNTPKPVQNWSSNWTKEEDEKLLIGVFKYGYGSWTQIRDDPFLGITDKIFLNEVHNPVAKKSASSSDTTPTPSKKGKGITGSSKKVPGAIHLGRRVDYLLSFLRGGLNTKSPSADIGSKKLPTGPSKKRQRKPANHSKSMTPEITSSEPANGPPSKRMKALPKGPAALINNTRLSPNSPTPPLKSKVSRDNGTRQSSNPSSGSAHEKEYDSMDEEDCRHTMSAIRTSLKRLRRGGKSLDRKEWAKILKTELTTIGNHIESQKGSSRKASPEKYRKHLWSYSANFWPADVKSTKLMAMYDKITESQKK

Protein translocase subunit SecA (Escherichia coli (strain K12)), sequence (P10408 whole entry): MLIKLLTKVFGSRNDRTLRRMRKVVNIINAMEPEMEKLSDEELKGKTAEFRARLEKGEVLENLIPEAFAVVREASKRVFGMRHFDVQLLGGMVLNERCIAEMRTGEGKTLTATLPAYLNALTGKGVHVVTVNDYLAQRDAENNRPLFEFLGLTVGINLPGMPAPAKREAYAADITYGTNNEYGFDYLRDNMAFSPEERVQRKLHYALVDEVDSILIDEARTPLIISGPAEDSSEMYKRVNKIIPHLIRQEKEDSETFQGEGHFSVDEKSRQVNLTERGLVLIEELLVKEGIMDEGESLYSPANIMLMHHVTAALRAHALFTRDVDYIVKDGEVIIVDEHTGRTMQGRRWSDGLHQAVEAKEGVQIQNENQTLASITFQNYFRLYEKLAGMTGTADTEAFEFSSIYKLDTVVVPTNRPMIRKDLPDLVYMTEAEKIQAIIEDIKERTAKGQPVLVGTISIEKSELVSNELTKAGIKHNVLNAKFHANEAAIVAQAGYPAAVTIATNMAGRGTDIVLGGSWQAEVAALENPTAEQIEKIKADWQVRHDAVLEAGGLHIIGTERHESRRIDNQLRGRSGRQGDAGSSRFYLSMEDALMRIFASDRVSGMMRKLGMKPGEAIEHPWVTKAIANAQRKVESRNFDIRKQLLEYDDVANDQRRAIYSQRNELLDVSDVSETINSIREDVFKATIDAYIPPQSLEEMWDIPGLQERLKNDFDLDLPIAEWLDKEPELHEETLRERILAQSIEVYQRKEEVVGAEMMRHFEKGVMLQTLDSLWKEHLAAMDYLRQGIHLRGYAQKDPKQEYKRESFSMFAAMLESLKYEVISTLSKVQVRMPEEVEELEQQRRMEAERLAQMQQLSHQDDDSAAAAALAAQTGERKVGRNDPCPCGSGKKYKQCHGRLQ
Sialic acid-binding Ig-like lectin 9 (Homo sapiens), sequence (Q9Y336 whole entry): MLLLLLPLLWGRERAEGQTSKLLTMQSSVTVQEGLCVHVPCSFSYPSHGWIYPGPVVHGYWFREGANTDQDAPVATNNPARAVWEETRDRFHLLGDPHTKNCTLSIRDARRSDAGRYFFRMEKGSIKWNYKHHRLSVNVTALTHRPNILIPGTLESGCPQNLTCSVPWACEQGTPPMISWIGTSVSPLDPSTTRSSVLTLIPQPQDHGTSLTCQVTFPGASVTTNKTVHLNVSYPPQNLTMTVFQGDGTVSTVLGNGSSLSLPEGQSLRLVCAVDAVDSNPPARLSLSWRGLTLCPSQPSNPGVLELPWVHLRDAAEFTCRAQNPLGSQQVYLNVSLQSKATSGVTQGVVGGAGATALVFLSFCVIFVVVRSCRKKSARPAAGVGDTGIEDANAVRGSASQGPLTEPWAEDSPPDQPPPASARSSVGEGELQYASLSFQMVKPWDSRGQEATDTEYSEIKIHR

Row | SMILES | Percent Effect [1] [%] | Percent Effect [2] [%] | Percent Effect [3] [%] | Percent Effect [4] [%] | Percent Effect [5] [%] | Percent Effect [6] [%] | Percent Effect [7] [%] | Percent Effect [8] [%] | Percent Effect [9] [%] | Percent Effect [10] [%] | Percent Effect [11] [%]
1 | COc1ccc(C(=O)N(C)Cc2cccc(C#N)c2)c(OC)c1OC | -2.52 | 8.11 | -1.05 | 10.9 | 1.95 | -2.08 | 14.3 | 1.4 | 2.97 | 3.66 | -2.24
2 | Cc1nn(C)c(C)c1C1COCCN1c1ncnc2sccc12 (stereo unspecified) | -2.31 | -2.67 | -0.892 | -4.05 | -0.487 | -2.08 | 10.1 | 31.3 | 1.64 | 3.7 | -1.49
3 | CN(Cc1cccs1)C(=O)CS(=O)(=O)Cc1ccc(Cl)c(Cl)c1 | -3.83 | 2.6 | 4.47 | -21.6 | 5.39 | -2.74 | 16.7 | 6.68 | -11.4 | -2.35 | -21.7
4 | O=C(CCC1CCCC1)NCCn1nc(C2CCNC2)c2cccnc21 (stereo unspecified) | -0.0662 | 0 | 8.6 | 2.58 | 4.53 | -0.699 | 3.26 | -34.5 | 3.19 | 6.41 | -1.12
5 | O=C(Cc1csc(-c2ccco2)n1)N1CCN(c2cnccn2)CC1 | -3.21 | 13.9 | -1.6 | 4.73 | 0.718 | -1.94 | 17.5 | 13.5 | 11.5 | 22.8 | -30.1
6 | CN(C)Cc1nnc(C2CCN(C(=O)CCc3cccs3)CC2)n1C | -3.21 | 13.5 | -7.22 | 25.4 | 4.83 | 1.43 | 12.1 | 5.64 | 6.88 | 14.6 | 72.9
7 | CCC(=O)N1CCc2[nH]cnc2C12CCN(C(=O)CCS(C)(=O)=O)CC2 | 1.36 | 6.94 | -9.27 | 3.42 | 4.37 | 23.4 | 19.1 | 22.1 | 5.26 | 7.69 | -2.55
8 | c1ccc(-c2nc(CNC3CCc4ncnn4C3)co2)cc1 (stereo unspecified) | -6.67 | 20.8 | -3.92 | 12.6 | 7.68 | -3.92 | 3.21 | 9.63 | 8.74 | 19.5 | -7.68
9 | CC(C)(C)c1nc(CN2CCCC2CCc2ccccc2)no1 (stereo unspecified) | -4.12 | -2.6 | 4.97 | -2.77 | -6.18 | -0.712 | -5.91 | 27.2 | 0.971 | -14.6 | 1.21
10 | O=C(NCCOc1ccc(F)c(F)c1)NCc1ccncc1 | -1.97 | 5.41 | 0.439 | -1.88 | -2.32 | -2.86 | 11.2 | 14.5 | -0.529 | 4.88 | -2.73
11 | COc1cccc(CCNC(=O)CN2CCN(C)CC2C)c1 (stereo unspecified) | -1.66 | 0 | -4.34 | -5.98 | -4.92 | 3.51 | 14.5 | 18.7 | 4.95 | 15.8 | -5.6

— ChEMBL document CHEMBL3988442, “University of Dundee, Small-Polar-MMV Screening Library” (2021)
